Shown are actives, neighbours in structure and some others; about 7.1% of the full set was active somewhere.
M1 agonist – M1 muscarinic receptor agonism; CHO-M1 cells, Fluo-4 calcium fluorescence, agonist mode; hits give high values; B-score at 10 µM; 64,000 compounds, 3% hits; AID 626;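 active means fluorescence rise, raw or as B-score row- and column-corrected plate score, outside the 99.7% band of its plate's samples, either direction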
M1 antag – antagonists of rat M1 muscarinic receptor; CHO-M1 cells, Fluo-4 calcium, ACh EC80 antagonist mode; hits give low values; 64,000 compounds, 3.4% hits; B-score at 10 µM; P08482;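 active means calcium fluorescence response, raw or row-and-column corrected B-score, differing from the plate sample mean either way at a set confidence level, mostly lower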
PTK2B oligo ant – Pyk2 (human) oligomerization antagonism; 99,000 compounds, 0.83% hits; Q293 cells, Pyk2 FERM NanoBiT luminescence; hits give low values; z-score (the deposit names both 25 µM and 10 µM); Q14289;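 active means Z-score of -3 or lower, scaled per plate to the spread of control and sample wells; inactive means z-score above -3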;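 further: negative z-score means lost luminescence so less FERM oligomerization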
Cav32 inh – blocks human Cav3.2 T-type calcium channel; 100,000 compounds, 4% hits; B-score at 10 µM; O95180; Cav3.2-expressing cells, Fluo-4 calcium fluorescence FDSS; hits give low values;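 active means single-dose well whose peak fluorescence ratio is a statistical outlier from its plate by either plate-standardised score or position-corrected B-score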
Each line names hits and unclear results; the compound was inactive in the other large screens.

C=CCc1ccc(O)c(-c2cc(CC=C)ccc2O)c1	Cav32 inh -5 (no result: M1 agonist, M1 antag, PTK2B oligo ant)
O=C(c1ccc2c(=O)n3c(nc2c1)CCCCC3)N1CCN(C(c2ccccc2)c2ccccc2)CC1	Cav32 inh -4.8 (no result: M1 agonist, M1 antag)
COc1cccc(NC(=O)CSc2nc3c(c(-c4ccco4)c2C#N)CCCC3)c1	M1 agonist -2.62
O=c1c2ccccc2nc(-c2ccc(Cl)c(Cl)c2)n1O	Cav32 inh -4.3 (no result: M1 agonist, M1 antag)
CCC(=O)N(CCC(c1ccco1)c1ccccc1OC)Cc1cccs1 (centres undefined)	Cav32 inh -5.8 (no result: M1 agonist, M1 antag)
Cc1ccccc1-n1nnnc1SCc1csc(-c2ccccc2)n1	Cav32 inh -4.46
CC(=O)Nc1cccc(Oc2ccc(-c3noc(C)n3)cc2)c1	none
CC(C)COC(=O)n1c(=O)oc2cc(S(=O)(=O)N3CCCCC3)ccc21	PTK2B oligo ant -3.5
CCOCCCN1CC(C(=O)NCCc2ccccc2)CC1=O (centres undefined)	M1 antag 2.2
COc1ccc(OCc2nnc(SCC(=O)N3CCCc4ccccc43)n2-c2ccc(C)cc2)cc1	Cav32 inh -8.2 (no result: M1 agonist, M1 antag)
CC(C)(C)n1nc2c(c1NC(=O)COc1ccc(Cl)cc1)CSC2	Cav32 inh -4.4
COc1ccc(-c2ccncc2)cc1OC	none (no result: M1 agonist, M1 antag, PTK2B oligo ant)
CCOC(=O)N1CCN(C(=O)CSCC(=O)Nc2nc(-c3cccs3)cs2)CC1	none
Cc1cccc2c3nc4ccccc4nc3n(CCCN3C(=O)c4ccccc4C3=O)c12	none (no result: M1 agonist, M1 antag, Cav32 inh)
Cc1ccc(C(=O)C(OC(=O)CN2C(=O)c3ccccc3C2=O)c2ccccc2)cc1 (centres undefined)	Cav32 inh -5.9 (no result: M1 agonist, M1 antag)
Cc1ccc(-n2nc3c(c2NC(=O)c2c(-c4ccccc4Cl)noc2C)CSC3)cc1	Cav32 inh -6.01 (no result: PTK2B oligo ant)
COC(=O)c1ccccc1NC(=O)CSc1nc(O)cc(=O)n1C1CCCC1	M1 agonist 43.8
O=C(CSCc1cccc(CSCC(=O)Nc2ccc3ccccc3c2)n1)Nc1ccc2ccccc2c1	none (no result: M1 agonist, M1 antag, Cav32 inh)
Cc1ccccc1NS(=O)(=O)c1cc(C(=O)Nc2cccc(N(C)S(C)(=O)=O)c2)ccc1C	PTK2B oligo ant -3 (no result: M1 agonist, M1 antag)
COc1ccc(NC(C)=O)cc1CNC(=O)COc1c(C)c(C)cc(C)c1C	none (no result: M1 agonist, M1 antag, Cav32 inh)
COc1ccc2cc3cc(C(=O)NCCN4CCN(c5ccccc5F)CC4)oc3nc2c1	PTK2B oligo ant -3.1
O=c1c2ccc(Cl)cc2nc(-c2cccc(C(F)(F)F)c2)n1O	Cav32 inh -5.9 (no result: M1 agonist, M1 antag)
O=C(COC(=O)[C@H](Cc1ccccc1)NS(=O)(=O)c1ccccc1F)NC1CCCCC1	Cav32 inh -4.94 (no result: M1 agonist, M1 antag)
N=c1n(Cc2ccccc2)c2ccccc2n1CC(O)COc1ccccc1 (centres undefined)	Cav32 inh -4.9
COc1ccccc1NC(=O)c1cc2n(n1)C(C(F)(F)F)CC(c1ccc3c(c1)OCO3)N2 (centres undefined)	M1 antag 0.803
COc1ccc(/C=C/C(=O)OCC(=O)Nc2ccc(C)cc2)cc1S(=O)(=O)N1CCOCC1	none (no result: M1 agonist, M1 antag, Cav32 inh)
CC(C)(C)n1nnnc1C(c1cccnc1)N1CCN(C(=O)c2ccco2)CC1 (centres undefined)	none
Nn1c(SCc2csc(-c3ccccc3)n2)nnc1-c1cccs1	none
CCn1c2ccccc2c2cc(/C=N/n3cnnc3)ccc21	none
CC1=C(C(=O)Nc2ccccc2)C(c2ccco2)C(C#N)=C(SCc2ccccc2)N1 (centres undefined)	none (no result: PTK2B oligo ant)
Cc1sc(NC(=O)c2ccco2)c(CN2CCC(C)CC2)c1C	Cav32 inh -5.17 (no result: M1 agonist, M1 antag)
O=C(c1sc2ccccc2c1Cl)N(Cc1cccs1)C1CCS(=O)(=O)C1 (centres undefined)	Cav32 inh -7.81 (no result: PTK2B oligo ant)
COc1ccc(N(CC(=O)Nc2cccc(SC)c2)S(C)(=O)=O)cc1Cl	Cav32 inh -5.9
CCOC(=O)C1CCCN(C(=O)Cc2ccc(C)cc2)C1 (centres undefined)	none (no result: M1 agonist, M1 antag)
O=C(NC(CSCc1ccccc1)C(=O)N/N=C/c1ccc(O)cc1O)c1ccc([N+](=O)[O-])cc1 (centres undefined)	Cav32 inh -4.7 (no result: M1 agonist, M1 antag)
C[C@@H](c1ncncc1F)[C@](O)(Cn1cncn1)c1ccc(F)cc1F	none (no result: M1 agonist, M1 antag, PTK2B oligo ant)
CCN(CC)S(=O)(=O)c1ccc2oc(C(=O)NCc3ccc(F)cc3)c(C)c2c1	Cav32 inh -6.8
N#CC1=C2Nc3ccccc3N2C(=O)NC1(c1ccccc1)C(F)(F)F (centres undefined)	PTK2B oligo ant -3.1 (no result: M1 agonist, M1 antag)
Cc1cc(NCCCN2CCOCC2)n2nc(C)c(-c3ccccc3)c2n1	none (no result: Cav32 inh)
COc1ccc(S(=O)(=O)n2nc(OC(=O)c3c(-c4ccccc4Cl)noc3C)cc2N)cc1	Cav32 inh -5.4
COCOc1ccc(-c2oc3c(C/C=C(\C)CCC=C(C)C)ccc(O)c3c(=O)c2OCOC)c(OCOC)c1	none (no result: M1 agonist, M1 antag, PTK2B oligo ant)
CCN(CC)C(=O)C(C)OC(=O)COc1ccc(Cl)cc1C (centres undefined)	M1 antag 1.9
CCNc1ccc2noc3c2c1C(=O)c1ccccc1-3	none (no result: M1 agonist, M1 antag)
Cn1c(=O)cc(SCC(=O)NCc2cccnc2)c2ccccc21	none
CCn1c(SC(=O)NC2CCCCC2)nnc1-c1cccs1	none
O=C(NC1=NCCS1)C12CC3CC(C1)CC(C(=O)NC1=NCCS1)(C3)C2	none
O=C(NC1CC1)C1=C[C@@H](c2coc3ccccc3c2=O)C[C@@H](OCCCCO)O1	none (no result: M1 agonist, M1 antag, PTK2B oligo ant)
CCc1ccc(NC(=O)CSc2nnc(Cc3cccn3C)n2-c2ccc(OC)cc2)cc1	Cav32 inh -5.4 (no result: PTK2B oligo ant)
COc1ccc(N(CC(=O)NC2CCCC2)C(=O)Cn2nnc(-c3ccc(C)cc3)n2)cc1	Cav32 inh -6.73
O=C(Nc1cccc2ccccc12)c1ccc(Cn2cc(Cl)cn2)cc1	Cav32 inh -3.9 (no result: M1 agonist, M1 antag)
O=C(Nc1ccccc1)N1CCN(Cc2ccc3c(c2)OCO3)CC1	Cav32 inh -5.54 (no result: PTK2B oligo ant)
COc1cc(C(=O)N(CCc2ccccc2)C2CC3CCC(C2)N3C)cc(OC)c1OC (centres undefined)	none
CC(C)CC(c1nnnn1C(C)C)N1CCN(c2cccc(Cl)c2)CC1 (centres undefined)	Cav32 inh -3.5
O=C(CCS(=O)(=O)Cc1ccc(Cl)cc1)NCCCN1CCOCC1	none (no result: M1 agonist, M1 antag)
COc1ccc(Cl)cc1C(=O)Nc1nnn(C)n1	none
O=C(CN(C(=O)Cn1nnc(-c2cccs2)n1)c1ccc2c(c1)OCCO2)NCc1ccccc1	PTK2B oligo ant -3.05 (no result: M1 agonist, M1 antag)
O=C(CSc1nccn1-c1ncc(C(F)(F)F)cc1Cl)c1ccc(Cl)cc1	Cav32 inh -2.53 (no result: M1 agonist, M1 antag)
COc1ccc(N2CCN(C(=O)CC3NC4CCCCC4NC3=O)CC2)cc1 (centres undefined)	none
Cc1onc(-c2ccccc2Cl)c1C(=O)Nc1ccc(N2CCOCC2)cc1	none (no result: M1 agonist, M1 antag)
Cc1ccc(NC(=O)NNc2cccc(Cl)n2)cc1	none (no result: M1 agonist, M1 antag)
Cc1ccc(C2C3CN(C(C)C)CC=C3C(C#N)=C(N)C2(C#N)C#N)cc1 (centres undefined)	M1 agonist 55, M1 antag 2.2 (no result: Cav32 inh)
O=c1c2ccccc2ncn1-c1ccc(Cl)c(Cl)c1	none (no result: M1 agonist, M1 antag)
Cc1noc(C)c1S(=O)(=O)Nc1ccc(O)c2c(=O)cc(-c3ccccc3Cl)oc12	none (no result: M1 agonist, M1 antag, PTK2B oligo ant)
COc1cc(F)c(C(=O)NC(C)(C)CO)cc1OC	none (no result: M1 agonist, M1 antag, PTK2B oligo ant)
COc1cc(NC(=O)c2ccccc2-c2ccccc2)cc(OC)c1	none (no result: M1 agonist, M1 antag, Cav32 inh)
Cc1ccc(/C=c2\sc3nc(-c4cccnc4)nn3c2=O)cc1	none (no result: Cav32 inh)
